Test results published in PubChem BioAssay AID2803 (The Scripps Research Institute Molecular Screening Center, 2010).
The whole screen tested about 2,000 compounds, of which about 1,300 (65%) were called active. So high a share suggests a set chosen from earlier hits. These entries were drawn from the full list. A number with no mark means an inactive call. Cut-off read from the data, not from the text of the source: active = inhibition above about 43%; inactive = the rest.

target: Prolyl endopeptidase-like (Homo sapiens) (UniProt Q4J6C6); assay: human PREPL enzyme inhibitors, confirmation, biochemical, fluorescence polarization (AID 2803); settings: recombinant PREPL, fluorescence polarization activity probe; at 5.96 µM; hits give high values;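 note: 0% = protein with DMSO and 100% = wells lacking protein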
Sequence (Q4J6C6 whole entry, looked up): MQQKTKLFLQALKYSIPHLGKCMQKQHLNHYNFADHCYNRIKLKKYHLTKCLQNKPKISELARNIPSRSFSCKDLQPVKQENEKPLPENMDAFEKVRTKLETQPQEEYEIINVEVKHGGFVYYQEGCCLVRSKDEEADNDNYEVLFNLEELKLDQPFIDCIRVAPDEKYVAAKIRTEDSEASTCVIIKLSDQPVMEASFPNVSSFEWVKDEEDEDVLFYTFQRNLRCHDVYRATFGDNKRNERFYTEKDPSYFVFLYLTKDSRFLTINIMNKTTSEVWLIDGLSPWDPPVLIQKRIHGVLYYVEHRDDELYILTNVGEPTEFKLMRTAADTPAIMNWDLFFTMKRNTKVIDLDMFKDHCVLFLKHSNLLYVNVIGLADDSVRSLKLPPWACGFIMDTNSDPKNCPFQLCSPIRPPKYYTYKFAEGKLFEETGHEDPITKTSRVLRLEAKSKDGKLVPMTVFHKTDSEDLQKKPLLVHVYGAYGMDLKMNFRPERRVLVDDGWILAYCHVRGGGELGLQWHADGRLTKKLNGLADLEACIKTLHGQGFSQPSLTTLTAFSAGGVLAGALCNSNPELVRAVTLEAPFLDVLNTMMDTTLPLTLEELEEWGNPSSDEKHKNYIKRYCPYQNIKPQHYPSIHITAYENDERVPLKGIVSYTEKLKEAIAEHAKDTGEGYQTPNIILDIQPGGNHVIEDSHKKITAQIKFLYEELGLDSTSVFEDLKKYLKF

Q: `CCOc1cccc(=NC2CCCCC2)c2c(C)[nH]c(C)c12` was tested. Which inhibition did it give?
A: Its inhibition is 54.4% (active).

Q: With `O=C(NCC(c1cccnc1)N1CCN(c2ccccc2)CC1)Oc1ccccc1` (stereo not drawn) as the compound, how does the inhibition read?
A: Its inhibition is 39.3%.

Q: Which inhibition does the source give for `COc1ccc2[nH]c3c(c2c1)CCN[C@H]3C` here?
A: Its inhibition is 23.7%.
